Screening results: PubChem, National Center for Advancing Translational Sciences (NCATS)
This is a sample that favours compounds with a hit; in the whole collection about 19% have one here.
CHX counter = counter-screen hit for Shiga toxin inhibitors, cycloheximide | actives 12% (n = 300,000) | AID 2314 | max response, % | cell reporter, cycloheximide protein synthesis inhibition counterscreen; in the data active = max response mostly above about 13%, no sharp cut-off; inactive = mostly below about 14%; also: read at 38.3 µM for the half of the compounds with a filed dose; 0% is about no effect
MARV entry inh = inhibitors of Marburg virus binding or cell entry. Potency, µM (titrated, usually from 37.8 µM), for inactives: at the top dose activity change, negative = inhibition, most hits filed as inhibitors. Marburg virus pseudotyped entry inhibition, cell reporter. actives 1.8% (n = 300,000); calls by dose curve; tested in HEK293 cells; also: potency is read from the fitted curve at half-maximal effect; % is scaled to controls: 0 for no effect and ±100 for the full control effect
Shiga inhibitor = inhibitors of Shiga toxin in Vero cells; inhibition, % at 38.7 µM; Vero cells, Shiga toxin protein synthesis inhibition reporter; actives 9.2% (n = 290,000); AID 2315; in the data active = inhibition mostly above about 28%, no sharp cut-off; inactive = mostly below about 43%; also: 0% is about no effect
Lassa entry inh = inhibitors of Lassa virus binding or cell entry. Lassa virus pseudotype entry inhibition, cell reporter. Potency, µM (series often up to 37.9 µM), for inactives: at the top dose activity change, negative = inhibition, hits mostly inhibitors. AID 540256. actives 1.2% (n = 300,000); calls by dose curve; tested in HEK293 cells; also: potency is read from the fitted curve at half-maximal effect; % is scaled to controls: 0 for no effect and ±100 for the full control effect; nearly all actives have a fitted effect of over 50% in size
Pf growth 48h = P. falciparum growth inhibition at 48 hours (one generation). P. falciparum luciferase growth in erythrocytes, 48 h. Potency, µM (titrated, usually from 28.7 µM), without a hit: at the highest dose activity change, negative = inhibition, most hits filed as inhibitors. actives 5.9% (n = 310,000). AID 504832; also: potency is read from the fitted curve at half-maximal effect; % is scaled to controls: 0 for no effect and ±100 for the full control effect
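First compound was added to culture medium, then infected red cells at 0.1% parasitemia and 2% hematocrit (final). After incubation at 37 C under 5% CO2, luciferase detection reagent was dispensed and light output recorded.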
Pf growth 96h = P. falciparum growth inhibition at 96 hour, primary screen for plastid delayed-death inhibitors | AID 504834 | P. falciparum luciferase reporter growth, 96 h | actives 6.9% (n = 320,000) | Potency, µM (top dose mostly 28.7 µM), for the others: at the top dose activity change, negative = inhibition, usual class: inhibitors; also: potency is read from the fitted curve at half-maximal effect; % is scaled to controls: 0 for no effect and ±100 for the full control effect
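Cell-based qHTS: luciferase-tagged P. falciparum in erythrocytes (2% hematocrit, 0.05% parasitemia final) incubated with compounds for 96 hours, 37 C, 5% CO2; luciferase detection reagent then added and luminescence measured.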
Starred values were filed as active, the others as inactive; ? = inconclusive; nt = not tested or not shown; [ ] = dose if it differs, or a comment. Unless noted, calls follow the shape of the dose curve; as a rule, active = well fitted inhibition curve with a large enough effect; inconclusive = small, poorly fitted or top-dose-only effect, or another doubt; inactive = no such curve, though single readings can be large or run the other way.

SMILES | CHX counter | MARV entry inh | Shiga inhibitor | Lassa entry inh | Pf growth 48h | Pf growth 96h
O=C(COc1ccccc1)Nc1cccc(-c2nc3cc4ccccc4cc3[nH]2)c1 | 70* | ? | 79* | ? | 117% | 14%
O=C(NC1CCCCC1)c1ccc(CSc2nc3ccncc3n2Cc2ccc(F)cc2)cc1 | nt | -26%[46.1 µM] | nt | nt | nt | nt
O=C(NCc1ccco1)c1noc2c1CCCCC2 | 33* | 9% | 40* | 5% | 63% | ?
O=C(CCn1c(=O)oc2ccccc21)Nc1ccc2c(c1)OCCO2 | 71* | nt | 80* | nt | 34% | -8%
Cn1c(-c2csc(-c3ccccc3)n2)n[nH]c1=S | 16* | 2%[46.1 µM] | 25 | 11%[46.1 µM] | 7% | -29%
COC(=O)C(NC(=O)c1ccccc1)=C(C)C | -1 | 4% | -10 | 0% | 8% | 4.1µM*
Cc1nc(N2CCN(S(=O)(=O)c3ccc(F)cc3)CC2)c2c(C)c(C)sc2n1 | -2 | 5% | 41 | 1% | nt | 12%
CCCOc1ccc(/C=C/C(=O)N2CCN(c3ccccn3)CC2)cc1 | 8 | 2% | -16 | 5% | ? | -25%
COc1cccc(/C=C2\Oc3cc(OC(=O)N4CCOCC4)ccc3C2=O)c1 | 2 | 15%[46.1 µM] | 39 | 20%[46.1 µM] | -9% | -12%
O=C(CC1CCCCC1)Nc1ncn[nH]1 | 4 | 0% | -3 | 2% | 0% | 2.9µM*
O=C(NCc1cccs1)c1ccc(Cl)s1 | 12 | -18% | -6 | -3% | 22% | nt
CCOc1cc(N2CCOCC2)c(OCC)cc1NC(=O)COC(=O)COc1ccc(C#N)cc1 | -2 | 10% | -6 | 10% | 63% | 6%
O=C(OCC(O)CO)c1ccccc1Nc1ccnc2cc(Cl)ccc12 (centres undefined) | nt | nt | nt | nt | 8.3µM* | ?
O=C(CCCOc1ccc(Cl)cc1Cl)Nc1ccncc1 | 15* | -12% | 25 | 2% | nt | -41%
CCN(CCCNC(=O)COc1cc(=O)n(CC)c2ccccc12)c1ccccc1 | -1 | ? | 3 | ? | ? | ?
Cn1c(=O)c2c(ncn2CCO)n(C)c1=O | -7 | 10% | -7 | nt | 7% | 4.3µM*
O=C(N/N=C1\CC2CC=CC12)c1ccc(Br)cc1 (centres undefined) | 28 | 9% | 48 | 4% | 12% | -3%
CC1CC(C)CN(S(=O)(=O)c2ccc3c(c2)n(C)c(=O)c(=O)n3C)C1 (centres undefined) | -1 | -1%[46.1 µM] | 7 | 1% | 0% | 5%
Cc1[nH]n(-c2ccccc2)c(=O)c1N=Nc1cccc(C(=O)O)c1 | 42* | ? | nt | ? | 96% | -8%
CC1CCN(S(=O)(=O)c2ccc(NC(=O)CN3CCCC(C)C3)cc2)CC1 (centres undefined) | -2 | ? | 20 | -1% | nt | 12µM*
O=c1cc(O)c2sc(Nc3ccc(F)c(Cl)c3)nc2[nH]1 | 3 | -1%[46.1 µM] | 2 | 0% | ? | 3.7µM*
O=C(c1cc(C2CC2)nn1-c1ccccc1)N1CCN(c2ccc(O)cc2)CC1 | nt | -2% | nt | -28% | 10µM* | ?
CCOc1ccccc1CNS(=O)(=O)c1cc(-c2onc(C)c2C)ccc1OC | nt | nt | nt | -15%[46.1 µM] | nt | nt
O=C(NCC1CCCO1)C(c1ccncc1)N(Cc1cccs1)C(=O)Cn1nnc(-c2ccc(F)cc2)n1 (centres undefined) | -3 | -14%[46.1 µM] | -9 | 5% | 1% | ?
Cc1ccc2nc(-c3ccc(NC(=O)CCN4C(=O)c5ccccc5C4=O)cc3)sc2c1 | 55* | ? | 79* | ? | 218% | 59%
SMILES | CHX counter | MARV entry inh | Shiga inhibitor | Lassa entry inh | Pf growth 48h | Pf growth 96h
CCOC(=O)c1sc(NC(=O)c2cncc(Br)c2)nc1C | 15 | nt | 56* | nt | 382% | -17%
Cc1cc(C)nc(N/C(=N\S(=O)(=O)Cc2ccccc2)Nc2ccccc2Br)n1 | -5 | 2.8µM* | -15 | 4.1µM* | ? | -1%
CCn1c(SCc2nc3ccccc3c(=O)[nH]2)nnc1C(C)NC(=O)c1ccccc1 (centres undefined) | 14 | 7%[46.1 µM] | -14 | -10%[46.1 µM] | -12% | 20%
COCCn1c(-c2ccccc2)csc1=Nc1cccnc1 | 9 | ? | -6 | 6%[46.1 µM] | ? | ?
CCOc1ccc(-c2cn(-c3ccccc3OC)c(=S)[nH]2)cc1 | 18* | ? | 52* | -17%[46.1 µM] | ? | 21%
O=C(CN1C(=O)C2(SCC(=O)N2c2ccc(F)c(F)c2)c2ccccc21)NCCc1ccccc1 (centres undefined) | nt | nt | nt | -9%[46.1 µM] | nt | nt
CSc1ccc(/C=C(/Sc2nnc(-c3ccccc3)o2)C(=O)O)cc1 | 1 | -6%[46.1 µM] | -12 | -27% | 7% | 23%
Cc1ccc(S(=O)(=O)c2c(N)n(-c3ccccc3)c3nc4ccccc4nc23)cc1 | 1 | -16%[46.1 µM] | -17 | 1% | ? | ?
O=C(NCC(=O)N1CCOCC1)c1ccc(Br)cc1 | 10 | nt | 20 | nt | 27% | -1%
O=C(NCCSCc1c(F)cccc1Cl)c1ccc(CN2CCOCC2)cc1 | -3 | 17% | 12 | -14% | -11% | -56%
C=CCOc1ccc(C2c3c(oc4ccccc4c3=O)C(=O)N2CCCN2CCOCC2)cc1 (centres undefined) | -2 | 19% | 26 | 1% | ? | ?
O=c1cc(O)c2ccccc2[nH]1 | -1 | 0% | -3 | -5%[46.1 µM] | -9% | 36%
CC(C)Cn1c(SCC(=O)Nc2ncccn2)nc2ccccc21 | 5 | nt | 17 | nt | 0% | 10%
CC(/C=C/c1ccccc1)=N\NC(N)=S | 27* | ? | 52* | -18% | 10µM* | ?
CC1CN(C(=O)CSc2nnc(-c3ccncc3)n2-c2ccccc2)CC(C)O1 (centres undefined) | -3 | 7% | 2 | 1% | 24% | 10µM*
O=C(NCCCn1ccnc1)C(=O)NCc1ccc(Cl)cc1 | -4 | 20%[46.1 µM] | -2 | 0% | -28% | -20%
COc1ccc(/C=C/C(=O)NCC2COc3ccccc3O2)cc1OC (centres undefined) | 8 | ? | 12 | -7% | 2% | 45%
CC(C)(C)c1ccc(C(=O)NCCC(=O)N2CCCC2)cc1 | 40* | ? | 96* | ? | 143% | 150%
CC(=O)N1CCCc2cc(S(=O)(=O)N3CCCC(C(=O)Nc4ccc(C)c(F)c4)C3)ccc21 (centres undefined) | nt | nt | nt | -25%[46.1 µM] | nt | nt
COc1ccccc1NC1=CC(=O)CC(c2ccccc2)C1 (centres undefined) | -3 | -15% | -2 | 7.3µM* | ? | ?
Cc1ccc(S(=O)(=O)Cc2cc(F)c([N+](=O)[O-])cc2[N+](=O)[O-])cc1 | 22* | ? | 46* | -21%[46.1 µM] | ? | ?
